The source of these data is PubChem BioAssay (NCATS).

The structures appear in SMILES notation. Where “and” joins values, the source holds several entries; their conditions need not be identical. Equal entries are not always repeated. Records with an inconclusive call do not appear. More than one record can exist for a structure, and the calls need not agree. Calls of active or inactive are those of the source. Calls follow the shape of the dose curve; as a rule, active = well fitted curve in the direction sought with a large enough effect; inconclusive = small, poorly fitted or top-dose-only effect, or another doubt; inactive = no such curve, though single readings can be large; an effect the other way counts as inactive or inconclusive.

Assay [1] can be described thus: P-glycoprotein substrates identified in KB-3-1 adenocarcinoma cell line, qHTS therapeutic library screen (AID 1346986). Also: nearly all actives have a fitted effect of over 60% in size.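 Also: potency is read from the fitted curve at half-maximal effect; potency is for cytotoxicity meaning loss of cell viability.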 A digest of the protocol: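 KB-3-1 parental and colchicine-selected P-gp-overexpressing KB-8-5-11 cells (colchicine omitted during assay), 500 cells/well, dosed in dose-response for 72 h at 37 °C; CellTiter-Glo luminescence. Cytotoxic: curve class -1.1 to -2.4, max response >50%, AC50 < 10 uM.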
(In general: Quantitative high-throughput screening tests each substance at several concentrations.)

Assay [2] in a line: P-glycoprotein substrates identified in KB-8-5-11 adenocarcinoma cell line, qHTS therapeutic library screen (AID 1346987). Also: nearly all actives have a fitted effect of over 65% in size. Also: potency is read from the fitted curve at half-maximal effect. The method in brief: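 KB-8-5-11, a colchicine-selected P-gp-overexpressing KB-3-1 subline, was grown without colchicine for the assay. Cells were seeded at 500 cells/well, dosed in concentration-response and incubated 72 h at 37 degree C, 5% CO2. Viability was read by CellTiter-Glo luminescence.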

Assay [3] in a line: NS1 protein of Zika virus - qHTS assay to identify small molecule inhibitors in human HEK 293 cells (AID 1347053). Also: series mostly up to about 46 µM; nearly all actives have a fitted effect of over 55% in size. The method in brief:
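Following 20 h seeding, HEK 293 cells took compound, then 1 h later ZIKV MR766 (MOI = 0.5). Incubation ran 24 h at 37 C before TR-FRET detection of NS1; a drop in signal indicates inhibition.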

Assay [4] can be described thus: qHTS of pediatric cancer cell lines to identify multiple opportunities for drug repurposing: Primary screen for DAOY cells (AID 1347090). Also: nearly all actives have a fitted effect of over 55% in size. Also: potency is read from the fitted curve at half-maximal effect. A digest of the protocol:
(§1)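 Viability measured as metabolically active cells via CellTiter-Glo luminescence following 48 hours of compound exposure, 11-point dilutions in confirmatory testing. 500-1,000 cells/well plated 5 hours before dosing; controls were DMSO and 2.3 µM bortezomib.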

Assay [5] can be described thus: qHTS of pediatric cancer cell lines to identify multiple opportunities for drug repurposing: Primary screen for SJ-GBM2 cells (AID 1347091). Also: potency is read from the fitted curve at half-maximal effect. A digest of the protocol:
as §1

A short description of assay [6]: qHTS of pediatric cancer cell lines to identify multiple opportunities for drug repurposing: Primary screen for A673 cells (AID 1347092). Also: nearly all actives have a fitted effect of over 45% in size. Also: potency is read from the fitted curve at half-maximal effect. The method in brief: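 A673 cells (500-1,000 cells/well) were treated 48 hours at 37 degrees C with compounds at 11-point (0.78 nM to 46 µM) or 8-point (0.59 nM to 46 µM) dilutions. Viability read by CellTiter-Glo luminescence; concentration-response curves fitted.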

Assay [7] in a line: qHTS of pediatric cancer cell lines to identify multiple opportunities for drug repurposing: Primary screen for SK-N-MC cells (AID 1347093). Also: potency is read from the fitted curve at half-maximal effect. A digest of the protocol: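 Metabolically active cells were quantified by ATP-dependent luminescence (CellTiter-Glo, 15 min at room temperature) following 48 h treatment. Cells had been plated at 500-1,000 per well and settled for 5 h beforehand.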

The nature of assay [8]: qHTS of pediatric cancer cell lines to identify multiple opportunities for drug repurposing: Primary screen for U-2 OS cells (AID 1347096). Also: nearly all actives have a fitted effect of over 50% in size. A digest of the protocol:
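Viability after 48 h compound treatment at 37C, 500-1,000 cells/well, read as ATP luminescence with CellTiter-Glo. Primary screens used 11-point (MIPE, 0.78 nM-46 µM) or 8-point (NPC, 0.59 nM-46 µM) final concentrations; follow-up screens used 11-point dilutions.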

The nature of assay [9]: qHTS of pediatric cancer cell lines to identify multiple opportunities for drug repurposing: Primary screen for SK-N-SH cells (AID 1347098). Also: nearly all actives have a fitted effect of over 65% in size. Also: potency is read from the fitted curve at half-maximal effect. A digest of the protocol: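 Cells (500-1,000/well) rested 5 h, then received compounds for 48 h; metabolically active cells were measured by CellTiter-Glo luminescence. Final concentrations spanned up to 46 µM (MIPE, 11-point) or 0.59 nM-46 µM (NPC, 8-point) in primary screens, 11-point in follow-ups.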

Assay [10] is described as follows: qHTS of pediatric cancer cell lines to identify multiple opportunities for drug repurposing: Primary screen for TC32 cells (AID 1347089). Also: nearly all actives have a fitted effect of over 60% in size. Also: potency is read from the fitted curve at half-maximal effect. The method in brief: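 TC32 cells, 500-1,000/well in growth medium, compound-treated 48 h at 37 °C; viability from CellTiter-Glo luminescence. Primary screen: MIPE 11-point (0.78 nM–46 µM final), NPC 8-point (0.59 nM–46 µM final); confirmatory at 11-point dilutions.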

Assay [11] in a line: qHTS of pediatric cancer cell lines to identify multiple opportunities for drug repurposing: Primary screen for NB-EBc1 cells (AID 1347095). Also: potency is read from the fitted curve at half-maximal effect. A digest of the protocol: (§2)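 CRCs from 8- or 11-point titrations (lowest final 0.59 nM NPC, 0.78 nM MIPE). Cell viability: CellTiter-Glo after 48 h incubation, 15 min room-temperature development, luminescence imaging.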
Assay [12] in a line: qHTS of pediatric cancer cell lines to identify multiple opportunities for drug repurposing: Primary screen for BT-37 cells (AID 1347094). Also: potency is read from the fitted curve at half-maximal effect. The method in brief: as §2
Assay [13] is described as follows: qHTS of pediatric cancer cell lines to identify multiple opportunities for drug repurposing: Primary screen for Saos-2 cells (AID 1347097). Also: potency is read from the fitted curve at half-maximal effect; nearly all actives have a fitted effect of over 40% in size. A digest of the protocol:
as §2

For the compound `Cc1ccc2c(=O)c3cccc(CC(=O)O)c3oc2c1C`, the Potency entry in [1], in [2], in [3], in assay [5] and in [8] was “inactive” each time. Moreover, the Potency was 14.8 µM (active) in assay [4], 9.35 µM (active) in assay [6], 16.6 µM (active) in assay [7] and 24.1 µM (active) in assay [9].

For the compound `CCCCC[C@H](O)C=C[C@H]1[C@H](O)CC(=O)[C@H]1CC=CCCCC(=O)O`, the Potency entry in [1], in assay [2], in assay [10], in assay [4], in assay [5] and in assay [6] was “inactive” in each case. Also, the Potency entry in assay [11], in [8] and in [9] was “inactive” throughout.

Regarding `O=C(O)CCNc1cc(N2CCc3ccccc3CC2)nc(-c2ccccn2)n1`, the Potency entry in assay [1], in [2] and in assay [5] was “inactive” in each case. Further, the figures for the Potency in [6], in assay [7] and in [11] were 18.7 µM (active), 23.5 µM (active) and 23.5 µM (active), respectively.

For the compound `COC(=O)Nc1ccc(-c2nc(N3CCOCC3)c3cnn(C4CCN(C(=O)OC)CC4)c3n2)cc1`, the Potency in [1] was 1.64 µM (active); in [2], 469 nM (active) and 1.46 µM (active); in [4], 1.87 µM (active); in assay [5] it was 4.69 µM (active); in assay [6], 0.59 µM (active); in [12], 0.122 µM (active). For the same compound, the Potency in assay [11] is 0.0083 µM (active); in assay [13], 2.96 µM (active); in [9], 0.0192 µM (active).

Consider `CCC(=O)N1CCN(c2ccc(-n3c(=O)ccc4cnc5ccc(-c6cnc7ccccc7c6)cc5c43)cc2C(F)(F)F)CC1`, for which the Potency was 0.075 µM (active) in assay [1]; 41.8 nM (active) and 133 nM (active) in assay [2]; 0.0739 µM (active) in assay [10]; 0.0187 µM (active) in assay [5]; 0.0118 µM (active) in assay [6]; 0.0053 µM (active) in assay [7]. The Potency in assay [11] was 0.0662 µM (active).

As for `COc1nccc(-c2c(-c3ccc(F)cc3)ncn2C2CCC(O)CC2)n1` (stereo not drawn), the Potency result in assay [1], in [2], in assay [3], in assay [6], in assay [7] and in assay [11] was “inactive” each time. Also, the Potency entry in [8] and in assay [9] was “inactive” throughout.

For `CN1C(=O)C[C@H](C(=O)N[C@@H](Cc2cnc[nH]2)C(=O)N2CCC[C@@H]2C(N)=O)NC1=O`, the Potency entry in assay [1], in assay [2], in [3], in assay [10], in assay [8] and in assay [9] was “inactive” each time. In addition, in [12], the Potency is 24.3 µM (active).

In the case of `CO[C@H]1O[C@@H]2O[C@@]3(C)CC[C@@H]4[C@@H](C)CC[C@@H]([C@H]1C)[C@@]24OO3`, the Potency entry in assay [1], in [2], in [3], in [4], in assay [5] and in [6] was “inactive” throughout. The Potency result in [8] and in assay [9] was “inactive” throughout. Further, the Potency in [7] was 5.26 µM (active).

On to `CSc1cccc(Nc2ncc3cc(-c4c(Cl)cccc4Cl)c(=O)n(C)c3n2)c1`, for which the Potency in assay [1] was 2.06 µM (active); in assay [2], “inactive and 1.3 µM (active)”; in assay [11], 0.372 µM (active); in assay [13], 0.118 µM (active). Further, the Potency result in [10] and in assay [9] was “inactive” in each case.

Consider `COc1cc2nccc(Oc3ccc(NC(=O)Nc4ccc(F)cc4F)c(F)c3)c2cc1OC`, for which the Potency is 7.31 µM (active) in assay [1]; 7.31 µM (active) in [2]; 2.96 µM (active) in assay [5]; 3.72 µM (active) in assay [7]; 2.35 µM (active) in assay [11]. Further, the Potency entry in assay [12], in assay [8] and in assay [9] was “inactive” each time.
